For some of these results: Results with a measured potency or affinity are listed apart.

Set-up in all cases: scale not given: direction of the effect not stated beside the values
Experiment [1] concerns the target Protein translocase subunit SecA (Escherichia coli (strain K12)) (UniProt P10408). Kind of experiment: Assay to Identify E. coli SecA ATPase Inhibitors. The format is functional. To be noted: 30 µM.
Experiment [2] addresses T1, Ubiquitin-activating enzyme e1, putative (Leishmania donovani (strain BPK282A1)) (UniProt E9BSI1).
T1 sequence (whole entry): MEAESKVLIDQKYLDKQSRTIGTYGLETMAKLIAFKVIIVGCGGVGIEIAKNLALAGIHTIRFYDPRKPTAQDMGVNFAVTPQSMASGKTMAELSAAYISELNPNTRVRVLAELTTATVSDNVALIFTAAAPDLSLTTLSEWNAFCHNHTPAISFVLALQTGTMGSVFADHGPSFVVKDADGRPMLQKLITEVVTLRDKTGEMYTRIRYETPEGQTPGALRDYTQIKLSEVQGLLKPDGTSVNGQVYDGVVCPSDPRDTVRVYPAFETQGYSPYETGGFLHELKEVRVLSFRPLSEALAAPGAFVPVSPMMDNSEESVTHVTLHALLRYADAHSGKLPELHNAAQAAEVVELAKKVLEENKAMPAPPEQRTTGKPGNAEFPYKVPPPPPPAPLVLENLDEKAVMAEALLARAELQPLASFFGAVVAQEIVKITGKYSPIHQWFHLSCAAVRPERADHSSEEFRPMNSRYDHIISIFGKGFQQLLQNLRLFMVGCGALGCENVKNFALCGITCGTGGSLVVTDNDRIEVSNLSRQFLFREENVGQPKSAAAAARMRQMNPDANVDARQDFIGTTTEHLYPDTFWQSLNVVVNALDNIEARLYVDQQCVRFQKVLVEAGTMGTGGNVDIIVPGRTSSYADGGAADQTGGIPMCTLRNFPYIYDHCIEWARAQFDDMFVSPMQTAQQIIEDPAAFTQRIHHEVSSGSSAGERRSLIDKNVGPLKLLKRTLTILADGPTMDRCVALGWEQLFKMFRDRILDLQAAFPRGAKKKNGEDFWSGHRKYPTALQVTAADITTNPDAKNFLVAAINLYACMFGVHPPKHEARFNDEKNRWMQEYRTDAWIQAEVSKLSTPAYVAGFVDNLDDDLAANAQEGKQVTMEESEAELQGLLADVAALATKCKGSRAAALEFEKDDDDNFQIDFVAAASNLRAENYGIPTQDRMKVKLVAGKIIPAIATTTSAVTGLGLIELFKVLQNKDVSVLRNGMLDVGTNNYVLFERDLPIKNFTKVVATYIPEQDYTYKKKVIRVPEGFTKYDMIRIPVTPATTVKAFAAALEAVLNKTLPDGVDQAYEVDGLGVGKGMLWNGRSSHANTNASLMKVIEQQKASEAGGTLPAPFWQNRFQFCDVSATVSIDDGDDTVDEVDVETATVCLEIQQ
As to the kind of experiment: Leishmania donovani Ubiquitin Activating Enzyme (LdE1). The experiment is classed as functional. To be noted: 30 µM.

Experiment [3] addresses AMP-activated protein kinase, AMPK (Homo sapiens) (UniProt P54646+O43741+P54619+Q9UGJ0+Q9Y478+Q13131+Q9UGI9). Kind of experiment: AMP-dependent Kinase enzyme assay. An in vitro enzyme assay that detects ADP turnover that is directly proportional to AMPK activity. This uses naive AMPK that is activated during the assay with MK-8722. The experiment is classed as functional. To be noted: 30 µM.

In experiment [4] the target is Sialic acid-binding Ig-like lectin 9 (Homo sapiens) (UniProt Q9Y336). As to the kind of experiment: Hs-Siglec9 ALPHAscreen SOP 20170721. To be noted: 10 µM. (In Alpha technology, singlet oxygen from a donor bead excites a nearby acceptor bead.)
A further experiment deals with Trypanosoma cruzi. As to the kind of experiment: Trypanosoma cruzi phosphomannomutase and mannose-1-phosphate guanylyltransferase assay. The experiment is classed as functional. To be noted: 10 µM.
Experiment [5] has as its target T2, Arginase-2, mitochondrial (Homo sapiens) (UniProt P78540).
T2 sequence (whole entry): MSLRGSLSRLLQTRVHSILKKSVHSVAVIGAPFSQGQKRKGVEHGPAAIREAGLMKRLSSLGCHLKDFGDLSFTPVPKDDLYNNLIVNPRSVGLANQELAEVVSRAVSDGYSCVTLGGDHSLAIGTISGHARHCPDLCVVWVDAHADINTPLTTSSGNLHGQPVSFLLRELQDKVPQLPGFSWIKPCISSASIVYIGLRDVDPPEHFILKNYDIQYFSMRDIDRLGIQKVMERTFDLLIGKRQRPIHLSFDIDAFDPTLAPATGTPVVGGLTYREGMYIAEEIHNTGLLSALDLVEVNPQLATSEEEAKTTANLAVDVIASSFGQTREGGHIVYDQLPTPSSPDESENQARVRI
As to the kind of experiment: in vitro enzyme assay to detect the production of urea directly proportional to the activity of Arginase II. Further: in the data most compounds retested in dose-response had high values. The format is functional. The note with it: 33.3 µM.

Experiment [6] deals with T3, Proteasome subunit beta (Trypanosoma cruzi) (UniProt O96673).
T3 sequence (whole entry): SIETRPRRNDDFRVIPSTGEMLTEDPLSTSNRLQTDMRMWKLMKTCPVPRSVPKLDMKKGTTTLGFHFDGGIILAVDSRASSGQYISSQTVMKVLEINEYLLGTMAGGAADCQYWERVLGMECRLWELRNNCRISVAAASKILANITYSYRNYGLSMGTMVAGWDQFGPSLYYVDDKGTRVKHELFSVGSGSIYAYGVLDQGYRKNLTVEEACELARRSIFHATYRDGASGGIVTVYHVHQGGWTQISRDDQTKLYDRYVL
As to the kind of experiment: Trypanosoma cruzi proteasome chymotrypsin-like activity (TcProtChymo) assay. Further: in the data most compounds retested in dose-response had high values. The format is functional. The note with it: 9.37 µM.

For a further experiment, the species on record is Homo sapiens. As to the kind of experiment: To identify inhibition of the IFN signalling (Jak-Stat) pathway via expression of an eGFP reporter gene under the control of an IFN-stimulated response element (ISRE) containing MxA promoter. The note with it: 30 µM. The experiment is classed as functional. For orientation: In a reporter assay the amount or activity of a reporter protein is the signal.

Experiment [7] deals with T4, Tyrosyl-tRNA synthetase, putative (Trypanosoma cruzi (strain CL Brener)) (UniProt Q4DSP6).
T4 sequence (whole entry): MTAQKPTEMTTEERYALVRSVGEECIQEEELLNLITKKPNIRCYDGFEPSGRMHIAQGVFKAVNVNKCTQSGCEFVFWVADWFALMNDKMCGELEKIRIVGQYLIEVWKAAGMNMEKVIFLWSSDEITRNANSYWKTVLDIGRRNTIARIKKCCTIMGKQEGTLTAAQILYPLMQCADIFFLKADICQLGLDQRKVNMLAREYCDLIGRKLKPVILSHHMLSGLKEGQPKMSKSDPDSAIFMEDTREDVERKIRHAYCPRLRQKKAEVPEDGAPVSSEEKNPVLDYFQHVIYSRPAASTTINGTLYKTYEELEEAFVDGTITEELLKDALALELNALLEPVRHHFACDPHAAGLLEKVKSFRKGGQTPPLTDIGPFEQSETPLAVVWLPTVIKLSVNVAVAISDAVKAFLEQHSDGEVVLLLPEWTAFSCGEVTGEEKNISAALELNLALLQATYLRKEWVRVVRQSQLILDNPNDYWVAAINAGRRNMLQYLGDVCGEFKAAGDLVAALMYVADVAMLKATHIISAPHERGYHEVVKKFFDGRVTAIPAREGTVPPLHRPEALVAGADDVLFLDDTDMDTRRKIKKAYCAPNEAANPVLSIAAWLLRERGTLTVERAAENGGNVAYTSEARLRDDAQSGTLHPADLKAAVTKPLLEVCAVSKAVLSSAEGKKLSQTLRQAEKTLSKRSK
As to the kind of experiment: Trypanosoma cruzi tyrosyl tRNA synthetase (TcYRS) _High Tyrosine SOP. Further: in the data most compounds retested in dose-response had high values. The experiment is classed as functional. To be noted: 30 µM.

Experiment [8] has as its target T4, Tyrosyl-tRNA synthetase, putative (Trypanosoma cruzi (strain CL Brener)). Kind of experiment: Trypanosoma cruzi tyrosyl tRNA synthetase (TcYRS) SOP. The experiment is classed as functional. The note with it: 30 µM.
For experiment [9], the target named is Chromo domain-containing protein 1 (Saccharomyces cerevisiae (strain ATCC 204508 / S288c) (Baker's yeast)) (UniProt P32657). Kind of experiment: ScCHD-1 Enzyme Inhibition Assay. Further: in the data most compounds retested in dose-response had high values. The format is functional. The note with it: 30 µM.
Chain of Chromo domain-containing protein 1 (Saccharomyces cerevisiae (strain ATCC 204508 / S288c) (Baker's yeast)) (P32657 whole entry, the tested form may be a part): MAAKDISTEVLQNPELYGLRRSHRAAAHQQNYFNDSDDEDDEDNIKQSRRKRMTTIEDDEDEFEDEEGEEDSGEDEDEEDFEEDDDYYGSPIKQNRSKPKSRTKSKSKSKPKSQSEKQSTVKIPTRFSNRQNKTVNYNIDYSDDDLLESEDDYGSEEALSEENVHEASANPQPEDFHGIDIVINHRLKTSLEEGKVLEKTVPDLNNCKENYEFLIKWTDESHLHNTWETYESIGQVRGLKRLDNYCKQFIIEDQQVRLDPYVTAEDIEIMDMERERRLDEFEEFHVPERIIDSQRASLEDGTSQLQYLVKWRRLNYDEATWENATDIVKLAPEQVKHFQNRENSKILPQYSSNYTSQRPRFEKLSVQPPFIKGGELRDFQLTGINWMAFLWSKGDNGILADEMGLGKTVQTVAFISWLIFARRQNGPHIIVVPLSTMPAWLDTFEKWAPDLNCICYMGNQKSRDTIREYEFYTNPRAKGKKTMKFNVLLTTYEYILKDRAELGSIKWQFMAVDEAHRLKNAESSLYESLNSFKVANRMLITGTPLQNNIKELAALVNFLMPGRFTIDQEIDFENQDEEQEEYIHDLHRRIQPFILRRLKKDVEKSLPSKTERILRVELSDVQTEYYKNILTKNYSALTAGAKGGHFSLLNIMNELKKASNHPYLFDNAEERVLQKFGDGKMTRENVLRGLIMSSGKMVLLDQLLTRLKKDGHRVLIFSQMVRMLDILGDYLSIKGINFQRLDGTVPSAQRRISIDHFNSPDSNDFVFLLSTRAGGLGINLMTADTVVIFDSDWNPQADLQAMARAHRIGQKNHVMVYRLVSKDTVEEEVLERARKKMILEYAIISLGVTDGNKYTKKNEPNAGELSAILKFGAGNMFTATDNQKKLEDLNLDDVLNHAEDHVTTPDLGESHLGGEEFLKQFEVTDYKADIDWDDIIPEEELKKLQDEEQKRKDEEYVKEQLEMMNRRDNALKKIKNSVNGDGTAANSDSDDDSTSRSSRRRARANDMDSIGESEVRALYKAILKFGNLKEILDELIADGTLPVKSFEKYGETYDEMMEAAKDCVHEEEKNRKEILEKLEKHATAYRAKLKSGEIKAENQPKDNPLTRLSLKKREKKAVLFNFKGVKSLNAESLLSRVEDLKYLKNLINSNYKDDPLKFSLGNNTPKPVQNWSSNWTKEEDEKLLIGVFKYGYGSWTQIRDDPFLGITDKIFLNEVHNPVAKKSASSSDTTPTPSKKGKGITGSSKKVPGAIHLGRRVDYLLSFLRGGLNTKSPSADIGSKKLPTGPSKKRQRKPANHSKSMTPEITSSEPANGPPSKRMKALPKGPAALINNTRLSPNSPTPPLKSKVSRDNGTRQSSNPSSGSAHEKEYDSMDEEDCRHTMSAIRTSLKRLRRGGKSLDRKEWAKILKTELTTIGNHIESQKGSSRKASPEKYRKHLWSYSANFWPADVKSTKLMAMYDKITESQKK

Chain of Sialic acid-binding Ig-like lectin 9 (Homo sapiens) (Q9Y336 whole entry): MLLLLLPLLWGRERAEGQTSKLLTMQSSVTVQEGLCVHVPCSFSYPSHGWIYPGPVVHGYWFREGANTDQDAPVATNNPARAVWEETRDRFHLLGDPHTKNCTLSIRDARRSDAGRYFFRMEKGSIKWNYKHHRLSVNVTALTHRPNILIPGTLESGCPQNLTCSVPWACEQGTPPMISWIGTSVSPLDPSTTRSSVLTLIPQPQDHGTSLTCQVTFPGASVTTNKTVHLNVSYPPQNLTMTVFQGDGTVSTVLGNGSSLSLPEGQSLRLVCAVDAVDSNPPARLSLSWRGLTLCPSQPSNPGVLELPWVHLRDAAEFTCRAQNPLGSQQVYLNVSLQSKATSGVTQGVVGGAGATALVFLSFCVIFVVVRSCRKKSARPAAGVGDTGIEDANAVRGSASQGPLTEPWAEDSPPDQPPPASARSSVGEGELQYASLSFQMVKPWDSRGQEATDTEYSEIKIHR
Chain of Protein translocase subunit SecA (Escherichia coli (strain K12)) (P10408 whole entry): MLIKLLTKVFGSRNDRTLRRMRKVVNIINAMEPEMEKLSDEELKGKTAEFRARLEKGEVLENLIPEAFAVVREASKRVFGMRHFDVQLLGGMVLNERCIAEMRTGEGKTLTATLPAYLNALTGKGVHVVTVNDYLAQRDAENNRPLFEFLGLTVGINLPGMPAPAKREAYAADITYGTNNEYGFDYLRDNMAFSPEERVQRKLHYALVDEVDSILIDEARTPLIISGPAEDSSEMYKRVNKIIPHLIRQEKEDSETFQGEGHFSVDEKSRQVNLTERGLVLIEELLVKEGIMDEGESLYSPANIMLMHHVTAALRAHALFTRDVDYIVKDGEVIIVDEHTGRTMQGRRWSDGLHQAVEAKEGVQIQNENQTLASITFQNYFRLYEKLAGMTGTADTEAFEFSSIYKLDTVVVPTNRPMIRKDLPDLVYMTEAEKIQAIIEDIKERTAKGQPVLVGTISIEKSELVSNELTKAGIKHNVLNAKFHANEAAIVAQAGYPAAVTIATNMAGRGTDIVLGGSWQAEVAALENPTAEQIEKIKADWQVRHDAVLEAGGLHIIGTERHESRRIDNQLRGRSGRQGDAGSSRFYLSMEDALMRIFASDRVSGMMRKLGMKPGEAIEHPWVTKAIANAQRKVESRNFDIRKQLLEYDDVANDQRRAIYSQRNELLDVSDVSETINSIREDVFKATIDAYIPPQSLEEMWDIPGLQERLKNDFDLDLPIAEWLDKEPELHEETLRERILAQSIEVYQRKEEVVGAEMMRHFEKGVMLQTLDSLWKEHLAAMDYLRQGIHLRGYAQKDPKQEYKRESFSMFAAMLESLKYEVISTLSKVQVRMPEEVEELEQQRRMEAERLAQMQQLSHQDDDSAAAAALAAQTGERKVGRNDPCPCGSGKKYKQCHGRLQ

Turning to `Cc1cnn(CC2CCCN2C(=O)CCc2nc3ccccc3[nH]2)c1` (stereo unspecified), the Percent Effect in [1] is -4.12%; in experiment [2] it was 7.59%; in experiment [3] it was -2.81%; in experiment [4], 11.1%; in the experiment on Trypanosoma cruzi, 4.82%; in experiment [5], 0.38%. Besides, the Percent Effect in [6] is -3.69%; in the experiment listed under Homo sapiens, -14.8%; in experiment [7] it was 1.48%; in [8] it was 8.86%; in [9], -1.08%.
As for `CCc1noc(C)c1C(=O)N(C)Cc1ncc(C)c(OC)c1C`, the Percent Effect in [1] is -5.87%; in experiment [2] it was 10.4%; in experiment [3], 5.05%; in experiment [4] it was -5.08%; in the experiment with Trypanosoma cruzi it was 6.76%; in [5] it was 2.32%. Besides, the Percent Effect in experiment [6] was 7.36%; in the experiment listed under Homo sapiens it was 7.84%; in experiment [7] it was 8.57%; in experiment [8], 18.8%; in experiment [9], -14.6%.
`CC(C)C1CN(c2ncccn2)CCC(=O)N1Cc1ccc(F)cc1` (stereo unspecified): the Percent Effect was -4.22% in [1]; 6.94% in experiment [2]; -1.8% in experiment [3]; -3.12% in experiment [4]; -0.291% in the experiment on Trypanosoma cruzi; 4.86% in experiment [5]. Besides, the Percent Effect in experiment [6] was 7.54%; in the experiment listed under Homo sapiens, 8.83%; in [7], 7.37%; in experiment [8], 12.8%; in [9] it was -3.01%.
`CCn1cc(NC(=O)C2CCN(Cc3ccccc3C#N)CC2)cn1`: the Percent Effect is -3.86% in [1]; 8.86% in experiment [2]; 6.54% in [3]; 0.163% in experiment [4]; -3.79% in the experiment with Trypanosoma cruzi; 1.5% in [5]. Also, the Percent Effect in experiment [6] is 7.03%; in the experiment filed under Homo sapiens it was 11.2%; in [7], 9.38%; in experiment [8], 20.2%; in [9] it was -6.33%.
For `CSC(C)(C)CNC(=O)NC1CCSCC1`, the Percent Effect in [1] was -4.83%; in [2], 13.3%; in experiment [3], -5.19%; in experiment [4] it was 18.2%; with Trypanosoma cruzi, 8.47%; in experiment [5], 5.73%. In addition, the Percent Effect in experiment [6] is 6.63%; in the experiment filed under Homo sapiens, 4.48%; in experiment [7], 0.546%; in experiment [8], 11.1%; in [9], -6.59%.
As for `COC(=O)c1ccc(N2CCN(C(=O)c3ccncc3)C(C)C2)cc1` (stereo unspecified), the Percent Effect in experiment [1] is -4.64%; in experiment [2], 20.2%; in experiment [3], -9.5%; in experiment [4] it was 4.75%; in the experiment on Trypanosoma cruzi it was 4.63%; in experiment [5] it was -2.66%. The Percent Effect in [6] is 10.1%; in the experiment filed under Homo sapiens, 20.8%; in experiment [7], 8.37%; in experiment [8] it was 24.1%; in experiment [9], -9.65%.
As to `COc1ccc(CNC(=O)Nc2cccnc2N2CCCC2)cc1O`, the Percent Effect is -2.46% in experiment [1]; 16.2% in experiment [2]; -3.7% in experiment [3]; 16.1% in [4]; 4.81% in the experiment on Trypanosoma cruzi; -7.62% in experiment [5]. The Percent Effect in experiment [6] was 1.62%; in the experiment listed under Homo sapiens, 7.88%; in experiment [7], 2.46%; in experiment [8], 16.1%; in experiment [9] it was -7.7%.
With `Cn1c(Cn2ccnc2)nnc1C1CCN(C(=O)C2(C)CC2)CC1`, the Percent Effect is -1.61% in experiment [1]; 11% in experiment [2]; -0.77% in experiment [3]; 4.51% in experiment [4]; -2.98% in the experiment with Trypanosoma cruzi; -4.39% in experiment [5]. Also, the Percent Effect was 21% in experiment [6]; 17% in the experiment filed under Homo sapiens; 5.21% in experiment [7]; 18.5% in experiment [8]; -5.12% in experiment [9].
As to `COc1ncccc1C(=O)N1CCC(c2nnc(C3CC3)o2)CC1`, the Percent Effect is -1.83% in experiment [1]; 10.4% in [2]; 11.3% in [3]; 3.07% in [4]; -5.82% in the experiment on Trypanosoma cruzi; 16.1% in experiment [5]. Further, the Percent Effect is 9.75% in experiment [6]; -6.69% in the experiment filed under Homo sapiens; 4.23% in experiment [7]; 11.5% in experiment [8]; -9.2% in experiment [9].
Regarding `CCCn1nc2c(cc1=O)CN(CCCS(N)(=O)=O)CC2`, the Percent Effect in experiment [1] is -1.13%; in experiment [2], 0%; in experiment [3] it was -142%; in [4], 6.58%; in the experiment on Trypanosoma cruzi it was -3.3%; in experiment [5] it was 6.01%. The Percent Effect is 12.1% in experiment [6]; -3.47% in the experiment filed under Homo sapiens; -1.48% in experiment [7]; -8.64% in experiment [8]; -2.91% in experiment [9].
For `CCS(=O)(=O)N1CCC(c2nnc(Cn3cccn3)n2C2CC2)CC1`, the Percent Effect was -4.32% in [1]; 1.39% in experiment [2]; -35.4% in experiment [3]; -1% in [4]; 2.23% in the experiment with Trypanosoma cruzi; 3.97% in experiment [5]. The Percent Effect in [6] was 2.1%; in the experiment listed under Homo sapiens it was -11.4%; in experiment [7], 2.1%; in experiment [8], 7.69%; in [9], -2.3%.

Source of the values: ChEMBL document CHEMBL3988442, “University of Dundee, Small-Polar-MMV Screening Library” (2021).
